Reference: PubChem BioAssay (NCATS)
Records with an inconclusive call do not appear. A number with no mark means an inactive call. Unless noted, the call rests on the fitted dose curve; in most records, active means well fitted inhibition curve with a large enough effect; inconclusive means small, poorly fitted or top-dose-only effect; inactive means flat fitted curve, though single readings scatter. Bridge positions count the residues as written; N and C are the ends. Square brackets hold non-standard residues; d marks the D form. Peptide text beside a SMILES is read from it. * marks the point of attachment. ξ: configuration not given here. Octanoyl(6-Me) = CCC(C)CCCCC(=O)*; ξThr(3R) = C[C@@H](O)C(N)C(=O)O; dDab = NCC[C@@H](N)C(=O)O; Dab = NCC[C@H](N)C(=O)O

These molecules were tested against 3',5'-cyclic-AMP phosphodiesterase 4B (Homo sapiens) (UniProt Q07343) (assay: qHTS Assay for Inhibitors of PDE-IV (AID 607; active means well fitted activation curve with a large enough effect in the main read-out, with a control signal flat, not every such curve was filed as active; further: % of control where 0% means no effect)). Settings: HEK293 ACTOne CNG channel cells, membrane potential fluorescence; series mostly up to 22.9 µM; activation (PDE inhibition): at the top concentration.
How it was run: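 ACTOne HEK293 cells carry a modified cAMP-gated CNG channel and express endogenous PDE4; plated 1000 cells/well, compounds up to 22.9 uM final. Membrane-potential dye fluorescence (ex 535/em 590) was read; parental cells received 10 uM forskolin + 100 uM RO 20-1724.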

3',5'-cyclic-AMP phosphodiesterase 4B (Homo sapiens), sequence (Q07343 whole entry, looked up): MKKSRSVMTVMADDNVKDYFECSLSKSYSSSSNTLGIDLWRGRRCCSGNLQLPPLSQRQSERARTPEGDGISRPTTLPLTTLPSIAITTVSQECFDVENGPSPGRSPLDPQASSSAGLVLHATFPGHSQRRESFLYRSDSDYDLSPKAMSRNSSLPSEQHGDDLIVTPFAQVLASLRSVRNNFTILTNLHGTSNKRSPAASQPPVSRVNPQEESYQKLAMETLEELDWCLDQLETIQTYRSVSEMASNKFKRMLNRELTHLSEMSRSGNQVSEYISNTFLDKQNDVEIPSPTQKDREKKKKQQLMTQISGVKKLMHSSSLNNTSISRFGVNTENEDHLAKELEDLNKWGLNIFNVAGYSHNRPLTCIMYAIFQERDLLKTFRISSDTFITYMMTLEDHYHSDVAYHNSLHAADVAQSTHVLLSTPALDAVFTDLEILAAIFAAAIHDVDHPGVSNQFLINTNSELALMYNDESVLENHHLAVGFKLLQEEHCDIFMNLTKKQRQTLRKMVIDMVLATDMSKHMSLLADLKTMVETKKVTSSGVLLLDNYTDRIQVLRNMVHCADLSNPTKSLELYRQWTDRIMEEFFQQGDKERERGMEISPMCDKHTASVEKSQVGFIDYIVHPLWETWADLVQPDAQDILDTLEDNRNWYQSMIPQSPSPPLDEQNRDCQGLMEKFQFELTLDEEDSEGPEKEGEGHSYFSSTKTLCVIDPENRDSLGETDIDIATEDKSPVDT

Compound	activation (PDE inhibition) [%]
CCc1c2c(nc3ccc(OC)cc13)OC(C)C2 (stereo not given)	15.8
COC(=O)[C@@]1(Cc2ccc(OC)cc2)[C@H]2c3cc(C(=O)N(C)C)n(Cc4ccc(Cl)c(C(F)(F)F)c4)c3C[C@H]2CN1C(=O)c1ccccc1	-19.7
COC(=O)[C@@]1(Cc2ccc(OC)cc2)[C@H]2c3cc(C(=O)N4CCCC4)n(CCCNc4ncc(C(F)(F)F)cc4Cl)c3C[C@H]2CN1C(=O)c1ccccc1	1.75
COC(=O)[C@@]1(Cc2ccc(OC)cc2)[C@H]2c3cc(C(=O)N4CCCC4)n(CCF)c3C[C@H]2CN1C(=O)c1ccccc1	7.92

Each molecule was assayed against Luciferin 4-monooxygenase (Photinus pyralis) (UniProt P08659) (assay: Biochemical firefly luciferase enzyme assay for NPC (AID 624030;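 further: purified P. pyralis luciferase at 10 nM with luciferin and ATP substrate; 0% = DMSO and -100% = full luciferase inhibition by PTC124 control; nearly all actives have a fitted effect of over 70% in size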)). Settings: purified P. pyralis luciferase, luminescence, 5 min; series mostly up to 58.6 µM; activity change, negative = inhibition: at the top concentration.
How it was run: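 Counter-screen for direct inhibition of the luciferase enzyme by approved-drug library compounds, run at 10 nM enzyme in 50 mM Tris acetate (final). Luminescence was read within 5 min of enzyme-buffer addition and normalized to PTC124 versus DMSO (0%).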

Luciferin 4-monooxygenase (Photinus pyralis), sequence (P08659 whole entry, looked up): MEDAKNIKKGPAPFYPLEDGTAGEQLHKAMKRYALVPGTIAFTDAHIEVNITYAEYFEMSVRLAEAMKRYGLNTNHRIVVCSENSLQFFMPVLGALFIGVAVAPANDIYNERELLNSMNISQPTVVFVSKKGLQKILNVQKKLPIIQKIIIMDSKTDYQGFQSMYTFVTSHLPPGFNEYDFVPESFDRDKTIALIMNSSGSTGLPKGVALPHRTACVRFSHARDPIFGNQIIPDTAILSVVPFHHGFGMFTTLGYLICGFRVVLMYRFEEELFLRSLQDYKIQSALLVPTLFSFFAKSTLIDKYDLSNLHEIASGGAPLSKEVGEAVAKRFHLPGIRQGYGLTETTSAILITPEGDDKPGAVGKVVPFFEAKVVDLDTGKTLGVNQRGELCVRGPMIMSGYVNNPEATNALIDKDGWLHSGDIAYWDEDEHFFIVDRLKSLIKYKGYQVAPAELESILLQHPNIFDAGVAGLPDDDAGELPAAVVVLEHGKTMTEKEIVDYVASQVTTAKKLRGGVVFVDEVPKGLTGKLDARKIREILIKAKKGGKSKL

Compound	activity change, negative = inhibition
CC[C@H]1OC(=O)[C@H](C)[C@@H](O[C@H]2C[C@@](C)(OC)[C@@H](O)[C@H](C)O2)[C@H](C)[C@@H](O[C@@H]2O[C@H](C)C[C@H](N(C)C)[C@H]2O)[C@](C)(O)C[C@@H](C)[C@@H]2N[C@@H](COCCOC)O[C@H]([C@H]2C)[C@]1(C)O	-0.0397%
O=C1OC2C(O)C(O)OC2C1O (stereo not given)	-1.14%
CO[C@]1(NC(=O)Cc2cccs2)C(=O)N2C(C(=O)O)=CC(COC(N)=O)S[C@H]21 (stereo not given in full)	-6.72%
CC(CN1CCOCC1)C(Cc1ccccc1)(Cc1ccccc1)C(=O)N1CCCC1 (stereo not given)	3.31% [at 123 µM]
CC(C)(C)NC(=O)[C@H]1CC[C@H]2[C@@H]3CC=C4C=C(C(=O)O)CC[C@@]4(C)[C@H]3CC[C@]12C	-5.42%
C/C=C1\NC(=O)[C@H]2CSSCC/C=C\[C@H](CC(=O)N[C@H](C(C)C)C(=O)N2)OC(=O)C(C(C)C)NC1=O (stereo not given in full)	-3.53%
CCC(C)CCCCC(=O)N[C@@H](CCN)C(=O)N[C@H](C(=O)N[C@@H](CCN)C(=O)N[C@H]1CCNC(=O)C([C@@H](C)O)NC(=O)[C@@H](CCN)NC(=O)[C@H](CCN)NC(=O)[C@H](CC(C)C)NC(=O)[C@@H](CC(C)C)NC(=O)[C@H](CCN)NC1=O)[C@@H](C)O (stereo partly drawn) ({Octanoyl(6-Me)}-[Dab]T[Dab][Dab][Dab][dL]L[Dab][dDab][ξThr(3R)]; lactam 4-C)	11.7%
Cc1ccccc1C(=O)N1CC/C(=N/OS(=O)(=O)O)c2ccc(Cl)cc21	-7.44%
C[N+]1(C)CCC(OC(=O)CC(O)(c2ccccc2)C2CCCC2)C1 (stereo not given)	0.887%
CC1CC2C3CCC4=CC(=O)C=CC4(C)[C@@]3(F)C(O)CC2(C)[C@@]1(O)C(=O)CCl (stereo not given in full)	-4.98%
COc1cc2c(c(OC)c1OC)-c1c(cc3c(c1OC)OCO3)CC(C)C(C)(O)C2 (stereo not given)	-6%
CC(=O)OCC(=O)C1(O)CCC2C3CCC4=CC(=O)CCC4(C)C3(F)C(O)CC21C (stereo not given)	-3.24%
C[N+]1(C)CCN(C[C@@](O)(c2ccccc2)C2CCCCC2)CC1	-1.92%
CC(C)N(Cc1ccccc1)C(C)C (tested in a mixture with another compound)	0.335%
C=C1/C(=C\C=C2/CCC[C@@]3(C)[C@@H]([C@H](C)OCCC(C)(C)O)CC[C@@H]23)C[C@@H](O)C[C@@H]1O	-8.86%
COC(=O)C1=C(C)NC(C)=C(C(=O)O[C@H]2CCN(Cc3ccccc3)C2)C1c1cccc([N+](=O)[O-])c1 (stereo not given in full)	-0.631%
Cc1ccc(C(=O)[C@H](C)CN2CCCCC2)cc1	-7.21%
CO[C@H]1C[C@@H](O[C@@H]2[C@@H](C)O[C@@H](O[C@@H]3/C(C)=C/CC4C[C@@H](C[C@]5(C=C[C@@H](C)[C@H](C6CCCCC6)O5)O4)OC(=O)[C@@H]4C=C(C)[C@@H](O)[C@H]5OC/C(=C\C=C\[C@@H]3C)[C@]54O)C[C@H]2OC)O[C@@H](C)[C@@H]1O	-0.99%
O=CC(O)C(O)C(O)C(O)CO (stereo not given)	-0.114%
CC(=O)SC1CC2=CC(=O)CCC2(C)C2CCC3(C)C(CCC34CCC(=O)O4)C12 (stereo not given)	-6.55%
C/C(=C(/CCOC(=O)c1ccccc1)SS/C(CCOC(=O)c1ccccc1)=C(\C)N(C=O)Cc1cnc(C)nc1N)N(C=O)Cc1cnc(C)nc1N	-11%
CC(C)=CCC/C(C)=C\CC/C(C)=C\CC/C(C)=C\CC1=C(C)C(=O)c2ccccc2C1=O	-5.07%
CCOC(=O)[C@H](CCc1ccccc1)NC(C)C(=O)N1CC2(CC1C(=O)O)SCCS2 (stereo not given in full)	-4.85%
O=C1O[C@H]2[C@@H](OC(O)[C@@H]2O)[C@H]1O (stereo not given in full)	-3.82%
CCC[C@]1(CCc2ccccc2)CC(O)=C([C@H](CC)c2cccc(NS(=O)(=O)c3ccc(C(F)(F)F)cn3)c2)C(=O)O1	-12.4%
COCC1=C(C(=O)OC(C)OC(=O)OC(C)C)N2C(=O)C(NC(=O)/C(=N/OC)c3csc(N)n3)[C@H]2SC1 (stereo not given in full)	-5.44%
